The list is not random: actives were taken first. Their share in the collection is about 8.7%.
PostGolgi ctrl: growth inhibition of yeast control strain, primary screen, counter-screen for post-Golgi transport modulator project | efflux-deficient yeast background strain, growth absorbance A615, 16 h | AID 738, 2007 | 98,000 tested, 5% active | inhibition, % at 10 µM
PostGolgi yeast: phenotypic screen on post-Golgi transport, primary screen; inhibition, % at 10 µM; post-Golgi transport phenotypic cell assay; 98,000 tested, 0.9% active; AID 739, 2007;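 note: yeast cells grown in 1536-well plates; yeast grown about 18 h at 30C before absorbance read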
Cav32 inh: Cav3.2 calcium influx blockers – cell-based, Fluo-4 calcium fluorescence, FDSS, MLSMR library, primary screen; Voltage-dependent T-type calcium channel subunit alpha-1H (Homo sapiens), O95180; Cav3.2-expressing cells; active compounds read low; B-score at 10 µM; 100,000 tested, 4% active; AID 449739, 2010;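 active = single-dose well whose peak fluorescence ratio is a statistical outlier from its plate by either plate-standardised score or position-corrected B-score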
TNAP act DEA: human TNAP enzyme activators, primary screen, biochemical, luminescent, intermediate phosphate acceptor level; activation factor at 20 µM; 64,000 tested, under 10 active; purified TNAP, CDP-star luminescence, 100 mM DEA, 30 min; active compounds read high; scale: 0 levamisole-inhibited, 1 vehicle-only enzyme; Alkaline phosphatase, tissue-nonspecific isozyme (Homo sapiens), P05186;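 active = activation factor of at least 2 at 20 µM, relative to controls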
Smad3 FoxH1 inh: Smad3/FoxH1 peptide binding inhibitors, primary screen, biochemical, TR-FRET. inhibition, % at 25 µM. 88,000 tested, 0.29% active. TR-FRET Smad3/Dy647-FoxH1 peptide binding, europium anti-His. Mothers against decapentaplegic homolog 3 (Homo sapiens), P84022;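 active = compounds that reduce the energy-transfer binding signal between the protein and its labelled peptide by more than half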;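 note: 0% = Smad3 plus labelled peptide maximal FRET and 100% = peptide-only background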
Target sequence (P84022 whole entry, looked up): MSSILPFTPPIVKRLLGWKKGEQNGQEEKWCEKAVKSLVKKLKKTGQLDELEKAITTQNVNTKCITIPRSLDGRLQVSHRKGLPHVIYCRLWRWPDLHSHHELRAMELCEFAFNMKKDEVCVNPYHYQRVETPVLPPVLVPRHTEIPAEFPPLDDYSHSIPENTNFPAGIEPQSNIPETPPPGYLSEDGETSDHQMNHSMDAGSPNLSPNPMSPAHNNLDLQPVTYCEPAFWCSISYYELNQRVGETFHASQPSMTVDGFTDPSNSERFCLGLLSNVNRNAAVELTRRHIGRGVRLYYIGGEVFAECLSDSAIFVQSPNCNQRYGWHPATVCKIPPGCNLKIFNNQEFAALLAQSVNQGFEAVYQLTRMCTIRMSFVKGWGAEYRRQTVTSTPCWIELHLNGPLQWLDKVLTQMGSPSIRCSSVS
hDAT+cocaine: changed hDAT dopamine uptake under cocaine IC80, either direction, primary screen, cocaine antagonist project, cell-based, LLC-PK1 hDAT, [14C]-dopamine uptake, MLSMR; B-score at 10 µM; LLC-PK1 hDAT cells, [14C]-dopamine uptake with cocaine IC80; actives deviate in either direction; Sodium-dependent dopamine transporter (Homo sapiens), Q01959; AID 449768, 2010; 110,000 tested, 1.3% active;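 active = Z score or B-score, a plate-position-corrected score, falls beyond the plate's 99.7% confidence bounds, in either direction; inactive = both scores lie inside the 99.7% bounds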;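 note: scored against the spread of the other compound wells on the same plate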
* marks the source's active call; other numbers are inactive results. Cut-off read from the data, not from the text of the source, unless noted: active = inhibition above about 30%; inactive = the rest.

For CC1(C)C(=O)Nc2ccccc2N1C(=O)COC(=O)c1ccc(Cl)c(S(=O)(=O)NCc2ccccc2)c1 the results were PostGolgi ctrl -1, PostGolgi yeast -1, Cav32 inh -3.7*, Smad3 FoxH1 inh 10 and hDAT+cocaine 0.25.
C=CCN1C(=O)C2(c3ccccc31)C1CCCC=C1C(C#N)=C(N)C2(C#N)C#N (configuration not stated) was read as PostGolgi ctrl 6, PostGolgi yeast 2, Cav32 inh -0.052, TNAP act DEA 0.9, Smad3 FoxH1 inh -6 and hDAT+cocaine 0.72.
O=C(Nc1ccccc1)Nc1cc(Cl)cc(Cl)c1 was read as PostGolgi ctrl 56*, PostGolgi yeast 9, Cav32 inh 0.25, Smad3 FoxH1 inh -1 and hDAT+cocaine -1.8.
`Clc1ccc(Cn2c(-c3cccnc3Cl)nc3ccccc32)c(Cl)c1` gave PostGolgi ctrl 38*, PostGolgi yeast 3, Cav32 inh -3 and hDAT+cocaine 0.31.
O=C(CSc1nnnn1-c1ccccc1)N1CCCc2ccccc21 was read as PostGolgi ctrl 25, PostGolgi yeast -3, Cav32 inh -2, Smad3 FoxH1 inh -14 and hDAT+cocaine 2.3.
Screening Cn1c(=O)c2c(ncn2Cc2ccccc2)n(C)c1=O returned Smad3 FoxH1 inh -4 and hDAT+cocaine -0.65.
For Cc1ccc(OCC(O)Cn2c(=N)n(Cc3ccccc3)c3ccccc32)cc1 (configuration not stated) the results were PostGolgi ctrl 5, PostGolgi yeast -3, Cav32 inh -5.3*, Smad3 FoxH1 inh -8 and hDAT+cocaine 1.1.
Screening COc1ccc(Cl)cc1S(=O)(=O)N1CCN(C(=O)c2ccco2)CC1 returned PostGolgi ctrl 1, PostGolgi yeast -4, TNAP act DEA 0.9, Smad3 FoxH1 inh -1 and hDAT+cocaine 0.39.
`O=S(=O)(Nc1ccc(-c2nc3ccccc3o2)cc1)c1ccccc1` gave PostGolgi ctrl 39*, PostGolgi yeast -2, Cav32 inh -1.9, TNAP act DEA 1, Smad3 FoxH1 inh 0 and hDAT+cocaine 0.39.
COc1ccc(S(=O)(=O)NCCSC(C)(C)C)c(Cl)c1Cl was read as PostGolgi ctrl 31*, PostGolgi yeast 1, Cav32 inh -3.3, Smad3 FoxH1 inh 6 and hDAT+cocaine -0.76.
`NS(=O)(=O)c1cc2c(cc1Cl)NCNS2(=O)=O` gave Cav32 inh 0.2, TNAP act DEA 0.9, Smad3 FoxH1 inh 8 and hDAT+cocaine -0.72.
`CC(C)(C)c1ccc(C(=O)N2CCC(C(=O)NCCC3=CCCCC3)CC2)cc1` gave PostGolgi ctrl 3, PostGolgi yeast 2, Cav32 inh -5* and hDAT+cocaine 1.5.
For O=C(Nc1cccc(Cl)c1)N1CCN2C(=O)c3ccccc3C12c1ccccc1 (configuration not stated) the results were PostGolgi ctrl 4, PostGolgi yeast 18, Cav32 inh -6.6*, Smad3 FoxH1 inh 4 and hDAT+cocaine -2.4.
`O=C(NC(Cc1c[nH]c2ccccc12)C(=O)O)c1ccco1` (configuration not stated) gave PostGolgi ctrl 30*, PostGolgi yeast -8, Cav32 inh 0.24, Smad3 FoxH1 inh 6 and hDAT+cocaine -9.5*.
`Clc1ccccc1-c1nnn(Cc2ccc(-c3nn[nH]n3)cc2)n1` gave PostGolgi ctrl -2, PostGolgi yeast 5, Cav32 inh -4.9*, TNAP act DEA 1, Smad3 FoxH1 inh 8 and hDAT+cocaine 0.25.
For CCCCOC1(c2ccccc2)OC(=O)c2ccccc21 (configuration not stated) the results were PostGolgi ctrl 10, PostGolgi yeast -2, Cav32 inh -0.81 and hDAT+cocaine -0.54.
Screening CCCCn1c(-c2cccs2)nc2nc3ccccc3nc21 returned PostGolgi ctrl 31*, PostGolgi yeast -12, Cav32 inh -0.24, Smad3 FoxH1 inh 8 and hDAT+cocaine 0.64.
For O=c1[nH]c(SCc2ccccc2Cl)nc2c1cnn2-c1ccccc1 the results were PostGolgi ctrl 42*, PostGolgi yeast -13, TNAP act DEA 0.9, Smad3 FoxH1 inh 3 and hDAT+cocaine -0.092.
Screening O=C(COC(=O)c1cccnc1Nc1cccc(C(F)(F)F)c1)NCCN1C(=O)CSC1=O returned PostGolgi ctrl 13, PostGolgi yeast -3, Cav32 inh -1.4, TNAP act DEA 0.9, Smad3 FoxH1 inh -2 and hDAT+cocaine 3.5*.
Screening O=C1CSC(c2cccnc2)N1c1ccc(F)cc1 (configuration not stated) returned PostGolgi ctrl 5, PostGolgi yeast -3, Cav32 inh -0.63, Smad3 FoxH1 inh -9 and hDAT+cocaine 0.13.
`Cc1ccc2nc(C3CCCN(C(=S)Nc4cccc(C)c4C)C3)[nH]c2c1` (configuration not stated) gave PostGolgi ctrl 3, PostGolgi yeast 1, Cav32 inh -0.75 and hDAT+cocaine 0.28.
For Cn1c(COc2ccccc2)nnc1SCC(=O)Nc1ccc(N2CCOCC2)c(Cl)c1 the results were PostGolgi ctrl 2, PostGolgi yeast 6, Cav32 inh 0.5, TNAP act DEA 0.8, Smad3 FoxH1 inh -1 and hDAT+cocaine 0.31.
For O=C(Nc1nncs1)c1ccc(S(=O)(=O)c2ccccc2)cc1 the results were PostGolgi ctrl 0, PostGolgi yeast -8, Cav32 inh -0.083, TNAP act DEA 1, Smad3 FoxH1 inh 2 and hDAT+cocaine -8.7*.
`CCCn1nc2cc(C(=O)NCc3ccc(C)cc3)ccc2c1OCC` gave PostGolgi ctrl 14, PostGolgi yeast -25, Cav32 inh -0.057 and hDAT+cocaine 0.83.
For CC1CC(=O)NN=C1c1ccc(NCCO)c([N+](=O)[O-])c1 (configuration not stated) the results were PostGolgi ctrl 16, PostGolgi yeast 1, Cav32 inh 0.32 and hDAT+cocaine -2.6*.
For O=C(Nc1cc(S(=O)(=O)N2CCOCC2)ccc1Cl)C(=O)c1c(-c2ccccc2)cc2ccccn12 the results were PostGolgi ctrl 100*, PostGolgi yeast 93*, Cav32 inh -1.2, Smad3 FoxH1 inh 10 and hDAT+cocaine 1.3.
O=C(CCSc1ccc(Cl)cc1)N1CCCCCC1 was read as PostGolgi ctrl 14, PostGolgi yeast 4, Cav32 inh -2.6 and hDAT+cocaine 0.11.
Screening COc1ccc(NC2=C(C)C(=O)CC2)cc1 returned PostGolgi ctrl 46*, PostGolgi yeast -4, Cav32 inh 0.75, TNAP act DEA 1, Smad3 FoxH1 inh 2 and hDAT+cocaine -0.6.

Assay outcomes (PubChem BioAssay)
